MsrA inh: inhibits bovine methionine sulfoxide reductase A. purified bovine MsrA, absorbance read-out. inhibition, % at 15.5 µM. 0.75% of 360,000 active;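 note: 0% = vehicle wells with enzyme and 100% = reference inhibitor wells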
proKLK7 act: activators of human kallikrein-7 zymogen | P49862 | purified proKLK7, EDANS-DABCYL substrate fluorescence; 100% is mature enzyme control, 0% vehicle | activation, % at 7 µM | 0.9% of 370,000 active | AID 652039;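 active = activation above the mean of all tested compounds plus 3 SD, computed per campaign excluding outliers beyond control limits, cut at about 13% in these data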
Target sequence (P49862 whole entry, looked up): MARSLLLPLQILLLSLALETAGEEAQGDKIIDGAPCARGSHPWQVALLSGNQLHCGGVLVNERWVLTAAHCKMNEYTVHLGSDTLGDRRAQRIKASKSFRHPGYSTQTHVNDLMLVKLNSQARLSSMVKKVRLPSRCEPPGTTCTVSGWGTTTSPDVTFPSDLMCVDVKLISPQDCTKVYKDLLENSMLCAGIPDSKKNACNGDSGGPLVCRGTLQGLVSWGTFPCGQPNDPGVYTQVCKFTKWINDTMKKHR
MsrA act: activates bovine MsrA enzyme | purified bovine MsrA, absorbance read-out | activation, % at 10.6 µM | 0.3% of 360,000 active | AID 602163; in the data active = activation above about 7.5%;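 note: 0% = vehicle and 100% = reference activator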
SMARCA2 act: SMARCA2 function activation, primary screen. MG213 cells, MMTV-luciferase reporter, dexamethasone, overnight. activation, % at 9.1 µM. 1% of 370,000 active. AID 652017; in the data active = activation above about 7.8%;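 note: 0% = vehicle wells and 100% = reference activator wells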
MsrA conf: confirmation of bovine MsrA inhibitors; shares compounds with MsrA inh; purified bovine MsrA, absorbance read-out; inhibition, % at 15.5 µM; 41% of 2,300 active; AID 651822;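 note: coupled to thioredoxin reductase with NADPH and selenocystamine and DMSO as substrate; 0% = vehicle only and 100% = full effect of reference inhibitor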
* = called active by the depositor. Most compounds without a hit are left out; they make up all but 2.8% or so of the library. Cut-off read from the data, not from the text of the source, unless noted: active = inhibition above about 4.5%; inactive = the rest.

For COCCNc1nc(Nc2ccc(C#N)cc2)c2sccc2n1 the results were MsrA inh 5.1*, proKLK7 act 1, MsrA act -2, SMARCA2 act -5 and MsrA conf 2.
CC(=O)c1ccc(N2CCN(C(=O)C3CCCN(S(=O)(=O)c4cnc[nH]4)C3)CC2)cc1 (configuration not stated) was read as MsrA inh 5.1*, proKLK7 act -1, MsrA act -6, SMARCA2 act -4 and MsrA conf 3.
Cc1ccc(/C=N/NC(=O)c2cccs2)s1 was read as MsrA inh 6.7*, proKLK7 act 0, MsrA act -6, SMARCA2 act 5 and MsrA conf 4.9*.
C(=N\n1cnnc1)/c1cn(-c2cccs2)nc1-c1ccccc1 was read as MsrA inh 4.8*, proKLK7 act -4, MsrA act -3, SMARCA2 act 1 and MsrA conf 3.
`Cc1ccn2c(=O)c(C(=O)O)cnc2c1` gave MsrA inh 4.7*, proKLK7 act 4, MsrA act -2, SMARCA2 act -1 and MsrA conf 4.
`CN(c1nc2nonc2nc1NC1CC1)C1CCOC1` (configuration not stated) gave MsrA inh 5.0*, proKLK7 act -1, MsrA act -3, SMARCA2 act -3 and MsrA conf 2.
CCCCN(CCCC)c1nc2ccccc2nc1C(C#N)C(=O)NCCCOC (configuration not stated) was read as MsrA inh -1, proKLK7 act -4, MsrA act -1 and SMARCA2 act 0.
For O=C(NCCN1CCOCC1)c1ccc(F)cc1 the results were MsrA inh 0, proKLK7 act 0, MsrA act -5 and SMARCA2 act 2.
`CN(CC1COc2ccccc2O1)C(=O)c1ccc(N(C)C)cc1` (configuration not stated) gave MsrA inh 0, proKLK7 act 0, MsrA act -2 and SMARCA2 act 0.
`O=C(O)c1cccn2c(=O)c3ccccc3nc12` gave MsrA inh 4.7*, proKLK7 act -16, MsrA act -5, SMARCA2 act -7 and MsrA conf 4.
Screening CC(C)(C)OC(=O)NCCc1onc(-c2cccc([N+](=O)[O-])c2)c1C(=O)O returned MsrA inh 0, proKLK7 act 1, MsrA act 5 and SMARCA2 act 7.
For CN1CCN(c2nc(C#N)cc(-c3ccccc3)n2)CC1 the results were MsrA inh 5.0*, proKLK7 act 7, MsrA act -5, SMARCA2 act 4 and MsrA conf 1.
O=S(=O)(c1ccccc1)N1CCCc2nc(-c3ccc(Br)cc3)ccc21 was read as MsrA inh 2, proKLK7 act 1 and SMARCA2 act -9.
Screening COc1ccc2cc(C(=O)NCc3ccco3)c(=O)oc2c1 returned MsrA inh 3, proKLK7 act -25, MsrA act -8 and SMARCA2 act 3.
For N#CC(/C(=N/S(=O)(=O)c1cccs1)c1ccccc1)c1nc2ccccc2[nH]1 (configuration not stated) the results were MsrA inh 5.0*, proKLK7 act 0, MsrA act -3, SMARCA2 act -2 and MsrA conf 5.8*.
`CS(=O)(=O)c1nc([N+](=O)[O-])nn1CCCc1ccccc1` gave MsrA act 0.
Screening O=C(N/C(=C\c1ccc(Br)cc1)c1nc2ccccc2[nH]1)c1ccco1 returned MsrA inh 6.5*, proKLK7 act -1, MsrA act -14, SMARCA2 act -2 and MsrA conf 4.
Screening O=Cc1cn(-c2ccccc2)nc1-c1ccc(F)cc1 returned MsrA inh 12*, proKLK7 act -1, MsrA act -2, SMARCA2 act 1 and MsrA conf 8.3*.
`Cc1ccccc1-c1cnc(C(O)c2ccc(F)cc2C)[nH]1` (configuration not stated) gave MsrA inh 0, proKLK7 act 0, MsrA act -2 and SMARCA2 act -2.
CC(CC(=O)c1ccccc1)=NCCCN=C(C)CC(=O)c1ccccc1 was read as MsrA inh 5.2*, proKLK7 act 0, MsrA act -4, SMARCA2 act 1 and MsrA conf 4.
CCN(CC)C(=O)C1=C(C)N(CCCOC)C(=O)C(CC(=O)NC2CCCCC2)C1 (configuration not stated) was read as MsrA inh 0, proKLK7 act -1, MsrA act -4 and SMARCA2 act 1.
For CCN1CCSc2ccc(C(=O)NCc3cccc(Br)c3)cc21 the results were MsrA inh 1, proKLK7 act 6, MsrA act 2 and SMARCA2 act -1.
C=CCNC(=O)c1ccccc1NC(=O)c1ccccc1SC was read as MsrA inh 0, proKLK7 act -1, MsrA act -10 and SMARCA2 act -1.
COc1ccc2c(c1)CN1CN(Cc3ccccc3)S(=O)(=O)CC21 (configuration not stated) was read as proKLK7 act 0 and SMARCA2 act -2.
`O=C1CS/C(=N/N=C/c2cccs2)N1` gave MsrA inh 6.4*, proKLK7 act -1, MsrA act -6, SMARCA2 act 1 and MsrA conf 4.
For O=C(O)CCC(=O)Nc1ccc(/C=C/C(=O)C2CC2)cc1 the results were MsrA inh 7.3*, proKLK7 act 1, MsrA act -6, SMARCA2 act -2 and MsrA conf 3.
O=C(CC[C@H]1O[C@@H](n2cnc3c(NC(=O)c4ccccc4)ncnc32)[C@H](O)[C@@H]1O)NCC1CCCCC1 was read as MsrA inh -1, proKLK7 act 0, MsrA act -2 and SMARCA2 act -3.
`C/C(=C\c1ccc2c(c1)OCO2)C(=O)c1c(C)cc(C)[nH]c1=O` gave MsrA inh 5.5*, proKLK7 act 0, MsrA act -6, SMARCA2 act -2 and MsrA conf 3.
`Cc1nc2ccccn2c(=O)c1NC(=O)c1cccc2ccccc12` gave MsrA inh 4, proKLK7 act 1, MsrA act -4 and SMARCA2 act 0.
`O=C(N/N=C/c1ccc(Cl)cc1)c1ccc2c(c1)OCO2` gave MsrA inh 1, proKLK7 act 0, MsrA act -9 and SMARCA2 act 2.
For N#Cc1c(-c2ccc(Cl)cc2)c(C#N)c(=O)n(N)c1N the results were MsrA inh 4.9*, proKLK7 act -1, MsrA act -4, SMARCA2 act -5 and MsrA conf 3.
Screening CCOC(=O)CC[C@@]1(C(=O)OCC)C[C@@H](CC(=O)N2CCCC2)C(=O)N2CCCC=C21 returned proKLK7 act 0 and SMARCA2 act -1.
`Fc1cccc(F)c1-n1c(CN2CCCCC2)csc1=S` gave MsrA inh -1, proKLK7 act 0, MsrA act -11 and SMARCA2 act 0.

Assay outcomes deposited in PubChem BioAssay by The Scripps Research Institute Molecular Screening Center.
